This is a sample that favours compounds with a hit; in the whole collection about 7.4% have one here.
NPC1 prom act = qHTS Assay for NPC1 Promoter Activators. Huh7 NPC1 promoter luciferase reporter, 24 h. Potency, µM (doses to about 9.22 µM), without a hit: at the highest dose activation, usual class: activators. actives 2.4% (n = 320,000); note: % of control where 0% means no effect; nearly all actives have a fitted effect of over 60% in size
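Huh7 reporter cells (NPC1 promoter driving luciferase) are dosed with compound for 24 h at 37 °C, 5% CO2; luciferase detection reagent is then added and luminescence measured after 10 min at ambient temperature.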
SMN2 splice enh = qHTS Assay for Enhancers of SMN2 Splice Variant Expression; HEK293 SMN2-luciferase splicing reporter, luminescence, 30-36 h; Potency, µM (top dose mostly 46.1 µM), for inactives: at the highest dose activity change, positive = activation, most hits filed as activators; actives 2.8% (n = 210,000); note: % of control where 0% means no effect; nearly all actives have a fitted effect of over 55% in size
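HEK293 cells carry an SMN2 minigene-luciferase reporter in which exon 7 inclusion puts luciferase in frame. Cells were seeded at 2000 cells/well, attached for 10-12 hours, then exposed to compounds for 30-36 hours at 37C before ONE-Glo luminescence.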
Rab9 promoter act = qHTS Assay for Rab9 Promoter Activators; Huh7 Rab9 promoter-luciferase reporter, luminescence, 24 h; Potency, µM (doses to about 9.22 µM), for the others: at the highest dose activation, negative = inhibition, hits mostly activators; actives 2.8% (n = 320,000); note: % of control where 0% means no effect; nearly all actives have a fitted effect of over 60% in size
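Luciferase signal after 10 min detection reagent at ambient indicates Rab9 promoter upregulation; stably transfected Huh7 cells were treated 24 h with compound in DMSO at 37 °C, 5% CO2.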
KinaseGlo FLuc = Counterscreen for Luciferase (Kinase-Glo TM) Inhibition; Luciferin 4-monooxygenase (Photuris pensylvanica), Q27757; Kinase-Glo luciferase, ATP luminescence, 8 min; Potency, µM (highest dose often 38.3 µM), for the others: at the highest dose activity change, negative = inhibition, usual class: inhibitors; actives 0.28% (n = 200,000); AID 1379, 2008; note: % is set by controls: 0 for no effect and ±100 for the full control effect; nearly all actives have a fitted effect of over 60% in size
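Inhibition of Kinase-Glo luciferase light generation was assessed at 10 uM ATP in pH 7.2 imidazole buffer, with luminescence measured after eight minutes at ambient temperature.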
FLuc modulator = qHTS profiling assay for firefly luciferase inhibitor/activator using purifed enzyme and Km concentrations of substrates (counterscreen for miR-21 project). Luciferin 4-monooxygenase (Photinus pyralis), P08659. purified FLuc, Km substrates, luminescence inhibition. Potency, µM (titrated, usually from 57.5 µM), without a hit: top-dose activity change, negative = inhibition, actives largely listed as inhibitors. actives 6.9% (n = 360,000);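 note: plate controls were vehicle for no effect and reference inhibitor for full effect; nearly all actives have a fitted effect of over 55% in size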
Target sequence (P08659 whole entry, looked up): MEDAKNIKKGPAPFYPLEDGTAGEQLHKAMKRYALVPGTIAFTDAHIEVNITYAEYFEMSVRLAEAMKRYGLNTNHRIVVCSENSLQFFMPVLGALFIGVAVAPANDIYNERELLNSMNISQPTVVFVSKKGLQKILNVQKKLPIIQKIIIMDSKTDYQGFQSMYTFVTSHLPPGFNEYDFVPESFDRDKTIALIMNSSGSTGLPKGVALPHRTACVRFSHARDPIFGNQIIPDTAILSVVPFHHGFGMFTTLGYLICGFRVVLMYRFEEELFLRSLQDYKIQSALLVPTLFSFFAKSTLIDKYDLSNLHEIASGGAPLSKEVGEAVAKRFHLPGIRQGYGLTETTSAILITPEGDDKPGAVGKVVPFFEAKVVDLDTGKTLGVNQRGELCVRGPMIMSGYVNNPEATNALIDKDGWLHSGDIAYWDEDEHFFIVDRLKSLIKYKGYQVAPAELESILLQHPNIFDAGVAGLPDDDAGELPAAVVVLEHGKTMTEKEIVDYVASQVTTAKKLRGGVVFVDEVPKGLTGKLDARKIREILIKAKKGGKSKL
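Purified P. pyralis luciferase (10nM final) with 10uM D-luciferin and 10uM ATP (Km levels) in 50mM Tris acetate pH 7.5, 10mM Mg acetate, 0.01% Tween-20, 0.05% BSA; qHTS 6-point titration, ~60 µM downward; luminescence read.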
ELG1 genotoxic = qHTS screen for small molecules that induce genotoxicity in human embryonic kidney (HEK293T) cells expressing luciferase-tagged ELG1; Potency, µM (top dose mostly 46 µM), for the others: at the top dose activity change, positive = activation, hits mostly activators; HEK293T ELG1-luciferase reporter, luminescence, 16 h; actives 1.3% (n = 330,000); note: % of control where 0% means no effect; nearly all actives have a fitted effect of over 60% in size
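Genotoxic stress is detected as increased luminescence from luciferase-tagged ELG1 in HEK293T cells, measured with ONE-Glo after a 16 hr treatment at 37 °C.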
An asterisk follows results filed as active; ? = inconclusive; nt = no result shown; [ ] = remark or other dose. Calls come from the whole dose curve; as a rule, active = well fitted curve in the direction sought with a large enough effect; inconclusive = small, poorly fitted or top-dose-only effect, or another doubt; inactive = no such curve, though single readings can be large; an effect the other way counts as inactive or inconclusive. Potency is the fitted concentration of half-maximal effect.

SMILES | NPC1 prom act | SMN2 splice enh | Rab9 promoter act | KinaseGlo FLuc | FLuc modulator | ELG1 genotoxic
O=C(Nc1ccc(F)cc1)c1ccc2ncsc2c1 | 2.2µM* | nt | 3.5µM* | nt | 24µM* | ?
Nc1nc2ccccc2cc1-c1cccs1 | 4.5µM* | nt | ? | nt | 11µM* | ?
COc1ccc(-c2nc(CSCC(=O)N3CCN(c4ccccc4)CC3)c(C)o2)cc1 | nt | -9% | nt | nt | -18% | nt
CN(C)c1ccc(/C=C2\SC(=O)N(CCc3nnc(N)s3)C2=O)cc1 | 0.1µM* | nt | ? | nt | 0.13µM* | ?
O=P(O)(CCP(=O)(O)c1ccccc1)c1ccccc1 | nt | 11%[9.22 µM] | nt | -2%[7.66 µM] | nt | nt
CSc1cccc(NC(=O)Nc2ccccc2OCc2cc(=O)n3cc(C)ccc3n2)c1 | nt | nt | nt | nt | 3µM* | nt
Cc1cc(=O)cc(C)n1-c1ccc(Cl)cc1 | -1% | -5% | 0% | -2% | -1% | 1%
CC(C)c1ccc(NC(=O)[C@H]2O[C@@H]3OC(C)(C)O[C@@H]3[C@H]3OC(C)(C)O[C@H]32)cc1 | nt | -1% | nt | nt | -1% | nt
CC(Sc1ncc(S(=O)(=O)c2ccc(C(C)C)cc2)c(N)n1)C(=O)Nc1ccccc1 (configuration not stated) | nt | nt | nt | nt | 0% | nt
Cc1ccc(-n2c(C)cc(C(=O)COC(=O)c3ccc[nH]c3=O)c2C)cc1C | ? | 7.1µM* | ? | -5% | 6µM* | ?
Cc1ccc(N2CC(NC(=O)c3cccs3)CC2=O)cc1C (configuration not stated) | nt | nt | nt | nt | -10% | nt
O=C1/C(=C/c2ccncc2)CCc2ccccc21 | 0% | nt | -4% | nt | 8.5µM* | 4%
O=c1cc(-c2ccccc2)[nH]n1-c1nc2ccccc2[nH]1 | 4% | 3% | -2% | -11% | 19µM* | ?
CCOc1ccc(S(=O)(=O)Nc2cccc(-c3ccc(N4CCCCCC4)nn3)c2)cc1 | 3% | nt | 0% | nt | 8.5µM* | ?
COC(=O)C1=CN(c2ccc(OC)cc2)C=C(C(=O)OC)C1c1ccc(C)c([N+](=O)[O-])c1 | -8% | -12% | -9% | 1% | 3% | 0%
CN(C)c1ccc(/C=C2\C(=N)N3N=C(CC(=O)N4CCCCC4)SC3=NC2=O)cc1 | 3% | nt | 3% | nt | 13µM* | 6%
COc1cccc(C2=CC(c3ccccc3F)n3ncc(C(=O)Nc4ccc(F)cc4)c3N2)c1 (configuration not stated) | nt | nt | nt | nt | -6% | nt
Nc1ccc2c(c1)C(=O)c1ccccc1C2=O | ? | 16µM* | 4µM* | nt | 13µM* | ?
Cn1c(/N=C/c2ccc3c(c2)OCO3)nc2ccccc21 | -4% | -3% | -3% | 11µM* | 0.24µM* | 2%
CC(C)(C)C1CCC(=NNc2nc3ccccc3[nH]2)CC1 (configuration not stated) | 2% | 29% | 17% | -20% | 13µM* | 0%
C/C(=N\Nc1ccc(F)cc1F)c1ccc(N2CCOCC2)cc1 | ? | ? | ? | 1% | 15µM* | ?
COc1ccc(/C=C/C(=O)c2ccc3c(c2)OCO3)cc1OC | 10% | nt | -1% | nt | 15µM* | ?
Cc1ccc(-c2nnc(SCc3ccccc3)o2)cc1 | nt | nt | nt | nt | 4.8µM* | nt
CCCCN(CC)C(=O)CCNS(=O)(=O)c1ccc2c(c1)c(=O)n(C)c(=O)n2C | nt | -25% | nt | nt | 0% | nt
Cc1c(CC(=O)O)c(=O)oc2cc(OCc3ccc(F)cc3Cl)ccc12 | -1% | nt | 3% | nt | 17µM* | 6%
SMILES | NPC1 prom act | SMN2 splice enh | Rab9 promoter act | KinaseGlo FLuc | FLuc modulator | ELG1 genotoxic
CSc1nn(Cc2cccc(Cl)c2)c(N(C(C)=O)C(C)=O)c1S(=O)(=O)c1ccccc1 | nt | -7% | nt | nt | -2% | nt
COc1ccccc1NC(=O)N1c2ccccc2Sc2ccccc21 | nt | ? | nt | nt | -19% | nt
Nc1cccc(C(=O)OCC(=O)c2ccccc2)c1 | 3.2µM* | 10µM* | 3.5µM* | -17% | 1.3µM* | ?
CCOC(=O)c1ccc(COC(=O)c2ccc3c(c2)-c2ccccc2C3=O)cc1 | -6% | -20% | 0% | -2% | 1% | -1%
C/C(=N\Nc1ccc([N+](=O)[O-])cc1)c1cccc(N)c1 | ? | ? | ? | 1% | 19µM* | 14%
COc1ccc(-c2n(CC(=O)OC3CC(C)CCC3C(C)C)c3ccccc3[n+]2C)cc1 (configuration not stated) | -9% | nt | -12% | 3.5µM* | -8% | -3%
CCCCCn1c(NCc2ccccc2OC)nc2ccccc21 | nt | 2% | nt | nt | -18% | nt
CC(=O)Nc1sc(NC(=O)c2ccccc2)nc1-c1cccs1 | -1% | 1% | -6% | 1% | -17% | 0%
O=C(O)c1ccc(C(=O)O)c(C(=O)O)c1.[NH-][C@@H]1CCCC[C@@H]1[NH-].[Pt] | nt | -1%[9.22 µM] | nt | -3%[7.66 µM] | nt | nt
COc1ccc(C(=O)/C=C/c2ccc(OC)c(O)c2)c(F)c1 | 5% | -16% | -8% | -1% | 11µM* | 16%
COc1ccc(C2c3[nH]c4ccc(OC)cc4c3CCN2C(=O)Nc2ccccc2)cc1 (configuration not stated) | nt | nt | nt | nt | 0% | nt
CC(C)(C)c1ccc(OCC(=O)Nc2c(C(=O)c3ccc(F)cc3)oc3ccccc23)cc1 | nt | -1% | nt | nt | 0% | nt
COc1cc(NC(=O)CN2C(=O)CN(C)C(=O)c3ccccc32)cc(OC)c1OC | nt | nt | nt | nt | -3% | nt
O=c1sc(Nc2ccccc2)nc2ccsc12 | 7% | 1% | ? | -3% | 12µM* | 18µM*
CCCCN(CC)CCCNC(=O)CCN1N=C(c2ccc(OC)cc2)CCC1=O | nt | nt | nt | nt | 2% | nt
CN1CCN(c2ncc3nc(-c4ccccc4)c(=O)n(CCC#N)c3n2)CC1 | nt | -17% | nt | -4% | nt | nt
Cc1c(NC(=O)c2ncn[nH]2)cccc1-c1nc2ccccc2s1 | 19% | 8% | 22% | -3% | 4.3µM* | 1%
O=c1[nH]c(=S)c2[nH]c(=O)n(-c3ccccc3)c2[nH]1 | nt | -4%[9.22 µM] | nt | -5%[7.66 µM] | nt | nt
Cc1c(C(=O)O)cccc1-c1ccc(/C=N/n2cnnc2)o1 | -10% | nt | -4% | nt | -4% | 7%
Cc1csc(N/N=C/c2ccc(O)c([N+](=O)[O-])c2)n1 | 2% | 18% | 4% | 2% | 21µM* | ?
c1ccc2c(c1)CC/C2=N/Nc1nc2ccccc2[nH]1 | ? | 11µM* | 2.5µM* | -3% | 6.7µM* | ?
Cc1cc(Cl)ccc1N=c1ssnc1Cl | 0% | -23% | -1% | 0% | ? | -23%
Cc1[nH]c2ccccc2c1/C=N/Nc1ccccn1 | -7% | 2% | 14% | -2% | 24µM* | 0%
O=c1cc(-c2ccccc2)[nH]c2ccccc12 | -4% | -5% | -8% | 4% | ? | 0%

Screening results from PubChem.
